Out of some 340,000 compounds screened, about 6,900 (2%) were called active. This is one part of a sample in which actives are shown more often than they occur. Cut-off read from the data, not from the text of the source: active = inhibition above about 30%; inactive = below that, where a call was filed.
Molecular target: D(2) dopamine receptor (Homo sapiens) (UniProt P14416)
Test: HTS Assay for Allosteric Antagonists of the Human D2 Dopamine Receptor: Primary Screen for Antagonists; note: 0% is about no effect
Details: HEK293 TREx D2 cells, calcium flux, dopamine EC80; at 10 µM; active compounds read high
Method in brief: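 Read-out: kinetic calcium fluorescence (1 cycle/s) in inducible HEK293 T-REx D2 cells after an EC80 dopamine addition that followed 180 s compound preincubation. Loss of the dopamine response indicates antagonism.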

Chain of D(2) dopamine receptor (Homo sapiens) (P14416 whole entry, looked up): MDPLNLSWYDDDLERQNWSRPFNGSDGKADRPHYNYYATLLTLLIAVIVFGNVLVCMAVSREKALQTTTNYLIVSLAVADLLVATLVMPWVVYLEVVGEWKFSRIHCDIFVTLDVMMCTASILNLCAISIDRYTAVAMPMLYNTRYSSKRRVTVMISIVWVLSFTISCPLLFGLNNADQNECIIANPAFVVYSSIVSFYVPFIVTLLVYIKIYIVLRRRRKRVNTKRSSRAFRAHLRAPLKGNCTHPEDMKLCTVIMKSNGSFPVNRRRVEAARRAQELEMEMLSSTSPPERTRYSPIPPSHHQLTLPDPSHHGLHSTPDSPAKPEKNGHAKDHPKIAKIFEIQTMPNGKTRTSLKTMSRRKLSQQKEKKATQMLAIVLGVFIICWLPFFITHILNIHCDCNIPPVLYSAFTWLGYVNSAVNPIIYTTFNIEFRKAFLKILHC

SMILES | inhibition
O=C(O)CN1c2cccc3cccc(c23)S1(=O)=O | 14.3% (inactive)
CCN(CC(=O)Nc1ccc(OC)cc1)C(=O)CSCc1ccc(C)cc1 | 7.06% (inactive)
CC1CC(=O)Nc2ccccc2N1C(=O)COc1ccc2cc(Br)ccc2c1 (stereo not given) | -5.97% (inactive)
COc1ccccc1-c1cc(C(=O)NCCCn2ccnc2)no1 | 45.9% (active)
O=[N+]([O-])c1ccc(S(=O)(=O)Nc2cccc(-c3ccc(N4CCCC4)nn3)c2)cc1 | -6.06% (inactive)
CN1CCN(CCNC(=O)Nc2ccc([N+](=O)[O-])cc2)CC1 | 11.3% (inactive)
CCOC(=O)N1CCN(C(=O)CSc2nc(=O)n3cccc(C)c3n2)CC1 | -1.99% (inactive)
N#Cc1cccc(NC(=O)COC(=O)c2ccccc2C(=O)c2ccc(Cl)c([N+](=O)[O-])c2)c1 | 7.92% (inactive)
CN1CCN(Cc2nc3cc(NC(=O)COc4ccc([N+](=O)[O-])cc4)ccc3n2C)CC1 | -8.44% (inactive)
CCOc1ncccc1C(=O)OCC(=O)c1c[nH]c2ccccc12 | 12.3% (inactive)
Cc1cc(C)n2nc(C(=O)OCC(=O)N(CCC#N)c3ccc(F)cc3)nc2n1 | -5.33% (inactive)
S=C(NCCCc1ccccc1)Nc1ccc(Br)cc1 | 3.8% (inactive)
O=S(=O)(c1ccc(OCC(O)CN2CCN(c3ccccc3Cl)CC2)cc1)N1CCOCC1 (stereo not given) | -9.57% (inactive)
Cn1c(CC(=O)NNC(=O)c2ccccc2F)nc2ccccc21 | -9.97% (inactive)
COC(=O)C1CCN(C(=O)c2cc(=O)[nH]c3ccccc23)CC1 | 17.7% (inactive)
CSc1ccc(CCNC(=O)CS(=O)(=O)Cc2nc(-c3ccccc3F)oc2C)cc1 | -16.4% (inactive)
CC(OC(=O)c1ccc(S(=O)(=O)N2CCOCC2)cc1)c1ccccc1 (stereo not given) | -6.07% (inactive)
CCOc1ccc(C(=O)CCC(=O)NC2=NCCS2)cc1 | -11.7% (inactive)
Cc1ccc(S(=O)(=O)N2CCCCC2)cc1C(=O)N(C)CC(=O)Nc1cccc(F)c1 | 31.6% (active)
CC1(C)CC(=O)C=C(c2ccc(Cl)c(C(F)(F)F)c2)C1 | 4.19% (inactive)
Cc1c(NS(=O)(=O)c2cc(C(=O)NCCc3ccc(F)cc3)cc(Cl)c2Cl)c(=O)n(-c2ccccc2)n1C | 0.733% (inactive)
O=C(NNC(=O)c1ccc(-n2cncn2)c([N+](=O)[O-])c1)c1ccccc1 | 1.81% (inactive)
Cc1ccc(C(=O)OCC(=O)Nc2ccc(Cl)cn2)cc1S(=O)(=O)N1CCOCC1 | -15.2% (inactive)

SMILES | inhibition
COc1ccc(S(=O)(=O)N2CCN(CC(=O)NCC3(N4CCOCC4)CCCCC3)CC2)cc1 | -1.88% (inactive)
CC(C)c1ccc(OCC(O)Cn2cnc3ccccc32)cc1 (stereo not given) | 5.76% (inactive)
Cc1cccc(OCC(O)CN2CCN(CCN3C(=O)c4cccc5cccc(c45)C3=O)CC2)c1C (stereo not given) | -17.4% (inactive)
COC(=O)CCC(=O)N1CCCC(CO)(Cc2ccccc2)C1 (stereo not given) | 3.17% (inactive)
Cc1cccc(-n2c(C)cc(/C=N\NC(=O)c3cccs3)c2C)c1 | 2.76% (inactive)
CN(CC(=O)Nc1ccc(S(=O)(=O)N2CCCC2)cc1)Cc1ccc(Cl)c(Cl)c1 | -19.3% (inactive)
O=C(Cn1c(N2CCN(C/C=C/c3ccccc3)CC2)nc2ccccc21)c1ccccc1 | 47.6% (active)
O=C(O)c1cc(S(=O)(=O)Nc2ccc3cn[nH]c3c2)ccc1Br | -28.4% (inactive)
CC(C(=O)NC1CCCC1)N1CCN(S(=O)(=O)c2ccccc2Cl)CC1 (stereo not given) | 10.1% (inactive)
Cc1cnc(NC(=O)CSc2nnc(-c3ccccc3)n2Cc2ccccc2)s1 | 8.7% (inactive)
CC(=O)c1ccc(S(=O)(=O)Nc2ccc(-c3ccc4nncn4n3)cc2)cc1 | 12.5% (inactive)
O=C(CSc1ccccc1)Nc1cc(Cl)ccc1Oc1ccccc1 | 41.8% (active)
COc1ccccc1OC(C)C(=O)Nc1ccc(S(=O)(=O)Nc2nccs2)cc1 (stereo not given) | -2.37% (inactive)
COc1ccc(CC(=O)Nc2c3c(nn2-c2cccc(Cl)c2)CS(=O)C3)cc1 (stereo not given) | -9.37% (inactive)
O=C(COc1ccccc1O)NC1CCCC1 | 1.67% (inactive)
CC(C)(C)OC(=O)N/N=C/c1cn(-c2ccccc2)nc1-c1cccnc1 | -2.64% (inactive)
COc1ccc(-c2sc3ccc(OC)cc3c2C#Cc2ccccn2)cc1 | -2.01% (inactive)
O=C(OCc1cc(=O)n2ccsc2n1)C1(c2ccc(Cl)cc2)CC1 | 29.3% (inactive)
O=[N+]([O-])c1ccccc1Nc1ccc(O)cc1 | 48.5% (active)
O=C(COc1ccc([N+](=O)[O-])cc1)Nc1cccc(C(=O)Nc2ccccc2C(=O)O)c1 | 52% (active)
CCS(=O)(=O)Nc1cccc(-c2cc(-c3ccccc3)c3cc(C)ccc3n2)c1 | 30.3% (active)
CN(C)S(=O)(=O)c1cccc(NC(=S)NCc2ccc3c(c2)OCO3)c1 | 51.6% (active)
Cc1ccc(S(=O)(=O)N2CCCCC2)cc1NC(=O)[C@@H]1CCCN1C(=O)c1cccs1 | -14.3% (inactive)

SMILES | inhibition
COc1ccc(S(=O)(=O)N2CCOCC2)cc1NC(=O)c1ccc(OCC(C)C)c(OC)c1 | -9.24% (inactive)
COc1ccc(OC)c(CNC(=O)Cn2nc(C)c3c(C)n(-c4ccc(C)cc4)nc3c2=O)c1 | 30% (active)
CCc1nnc(NC(=O)CCCSc2nc3ccccc3[nH]2)s1 | -10.6% (inactive)
CCCCN(C(=O)C1=NN(c2cc(C)ccc2C)C(=O)CC1)c1c(N)n(CCC)c(=O)[nH]c1=O | -7.61% (inactive)
Nc1ccc(C(=O)N2CCN(S(=O)(=O)c3ccc(Cl)cc3)CC2)cc1[N+](=O)[O-] | 1.49% (inactive)
CN(CC(=O)Nc1ccc(F)cc1)CC(=O)N1CCCCC1 | -7.3% (inactive)
Cc1ccc(Cl)cc1NC(=O)COC(=O)CC(C)(C)C | 40.7% (active)
CCOCc1c(C(=O)N2CCN(Cc3ccc(Br)s3)CC2)oc2ccccc12 | 32.1% (active)
N/C(Cc1ccc([N+](=O)[O-])cc1)=N\OC(=O)C1CCCCC1 | 2.32% (inactive)
O=c1c2ccccc2ccc2ccc(P(=O)(O)O)cc12 | 1.32% (inactive)
Cc1nnc(SC(C)C(=O)Nc2ccc(S(=O)(=O)NC3CCCCC3)cc2)s1 (stereo not given) | 61.3% (active)
CCc1ccc(OCC(O)CN2CCN(CCO)CC2)cc1 (stereo not given) | -7.21% (inactive)
O=C(N[C@@H](Cc1c[nH]c2ccccc12)C(=O)O)OCC1c2ccccc2-c2ccccc21 | 5.76% (inactive)
CCn1cc(C(=O)N2CCN(C3CCCCC3)CC2)c2cc(OC)c(OC)cc2c1=O | 2.69% (inactive)
CCCN(CC(=O)Nc1ccccc1C)C(=O)c1ccc2[nH]c3c(c2c1)CC(C)CC3 (stereo not given) | -19.6% (inactive)
COc1ccc(N(CC(=O)N/N=C/c2cccc3c2OCCO3)S(=O)(=O)c2ccc(NC(C)=O)cc2)cc1 | 44.5% (active)
O=C(O)C(c1ccccc1)C1(O)CCCCC1 (stereo not given) | 2.2% (inactive)
Cc1ccc(CNC(=O)COc2ccc(S(=O)(=O)NC(C)C)cc2)cc1 | 6.5% (inactive)
CN1CCN(c2ccc(NC(=O)c3ccc4c(c3)OCCO4)cc2Cl)CC1 | -3.57% (inactive)
O=C(Nc1cc(S(=O)(=O)N2CCOCC2)ccc1OCC(F)(F)F)c1ccc(N2CCCC2=O)cc1 | -14.2% (inactive)
Cc1c(C(C)CCCO)oc(=O)c2c1Oc1c(C)c(C(C)C[C@@H](C)O)oc(=O)c1C2 (stereo not given in full) | 17% (inactive)
CCc1ccccc1NC(=O)CN(C)C(=O)c1cc(C2CC2)nn1-c1ccccc1 | 2.39% (inactive)
N#Cc1ccccc1S(=O)(=O)N1CCN(Cc2c(O)ccc3ccccc23)CC1 | -16.7% (inactive)

SMILES | inhibition
COC(=O)Cn1c(O)c(N=NC(=O)OC)c2ccccc21 | 11.2% (inactive)
Nc1c(N(Cc2ccco2)C(=O)c2cccc(F)c2)c(=O)[nH]c(=O)n1Cc1ccccc1 | 11.2% (inactive)
CCCCSc1nc2ccccc2[nH]1 | 22.4% (inactive)
CC(C)n1ncc2c(C(=O)Nc3ccc(CC#N)cc3)cc(C3CC3)nc21 | -20.3% (inactive)
Cc1ccc(/C=C/C(=O)OCC(=O)Nc2cccnc2Cl)cc1 | 13% (inactive)
COc1ccc(CN2CCCC(N3CCc4ccccc4C3)C2)c(O)c1 (stereo not given) | -20% (inactive)
CC(Oc1ccc(F)cc1)C(=O)Nc1cc(S(=O)(=O)N2CCOCC2)ccc1N1CCN(C)CC1 (stereo not given) | -1.88% (inactive)
COCCn1c(C)cc(C(=O)CSc2ncnc3sc4c(c23)CCC4)c1C | 9.53% (inactive)
O=C(CCS(=O)(=O)c1cccc2nsnc12)N1CCN(c2ccccc2F)CC1 | -8.03% (inactive)
CC(CCN1CCN=C1N(C)C)c1ccccc1 (stereo not given) | 8.97% (inactive)
COc1ccc(OC)c(Nc2nc(-c3ccc(O)c(O)c3)cs2)c1 | -3.66% (inactive)
CN(CC(=O)Nc1ccc(F)c(F)c1F)C(=O)C1CC(=O)N(C2CCCC2)C1 (stereo not given) | -11.5% (inactive)
O=C(c1c(F)cccc1F)N1CCN(S(=O)(=O)c2ccc3c(c2)OCCO3)CC1 | 8.79% (inactive)
Cc1ccc(-c2nc(CSCC(=O)NC3CCN(Cc4ccccc4)CC3)c(C)o2)cc1 | 47.3% (active)
CN(Cc1cccs1)C(=O)CN1C(=O)c2ccccc2S1(=O)=O | -30.6% (inactive)
COc1cccc(C2=CC(=O)C[C@H](c3ccc(OC)c(OC)c3)C2)c1 | 9.37% (inactive)
N#C[C@]1(S(=O)(=O)c2ccccc2)C[C@@H]2ON=C(c3cccc(Br)c3)[C@@H]2C1 | 41.5% (active)
Cc1cccc(NC(=O)N2CCCCCC2)c1C | 9.43% (inactive)
Cc1ccc(CN2CC(C(=O)NNC(=O)Cn3ccc(C(F)(F)F)n3)CC2=O)cc1 (stereo not given) | 9.85% (inactive)
CCC(C(=O)OCCN(CC)CC)c1ccccc1 (stereo not given) | 6.37% (inactive)
CC(C)=C(NC(=O)c1ccccc1)C(=O)N/N=C(\C)c1ccccc1O | 62.7% (active)
